# Laboratory results as given in PubChem BioAssay (NCATS).
# Results filed as inconclusive are left out. The source made the active and inactive calls. Calls come from the whole dose curve; as a rule, active = well fitted curve in the direction sought with a large enough effect; inconclusive = small, poorly fitted or top-dose-only effect, or another doubt; inactive = no such curve, though single readings can be large; an effect the other way counts as inactive or inconclusive.
# Columns and labels:
# [1] = qHTS of pediatric cancer cell lines to identify multiple opportunities for drug repurposing: Primary screen for Saos-2 cells (AID 1347097); note: potency is the fitted concentration of half-maximal effect; nearly all actives have a fitted effect of over 40% in size
# Method in brief: (§1)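 Quantitative HTS format: each compound titrated (MIPE 11 points from 0.78 nM, NPC 8 points from 0.59 nM) onto cells plated 5 hours earlier. After 48 h at 37 degrees C, CellTiter-Glo luminescence was recorded.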
# [2] = qHTS of pediatric cancer cell lines to identify multiple opportunities for drug repurposing: Primary screen for SK-N-SH cells (AID 1347098); note: potency is the fitted concentration of half-maximal effect; nearly all actives have a fitted effect of over 65% in size
# Method in brief: (§2)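 Cells (500-1,000/well) rested 5 h, then received compounds for 48 h; metabolically active cells were measured by CellTiter-Glo luminescence. Final concentrations spanned up to 46 µM (MIPE, 11-point) or 0.59 nM-46 µM (NPC, 8-point) in primary screens, 11-point in follow-ups.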
# [3] = qHTS of pediatric cancer cell lines to identify multiple opportunities for drug repurposing: Primary screen for BT-12 cells (AID 1347101); note: potency is the fitted concentration of half-maximal effect; nearly all actives have a fitted effect of over 25% in size
# Method in brief: as §2
# [4] = qHTS of pediatric cancer cell lines to identify multiple opportunities for drug repurposing: Primary screen for OHS-50 cells (AID 1347103); note: potency is the fitted concentration of half-maximal effect; nearly all actives have a fitted effect of over 40% in size
# Method in brief: as §2
# [5] = qHTS of pediatric cancer cell lines to identify multiple opportunities for drug repurposing: Primary screen for RD cells (AID 1347104); note: potency is the fitted concentration of half-maximal effect; nearly all actives have a fitted effect of over 55% in size
# Method in brief: as §1
# [6] = qHTS of pediatric cancer cell lines to identify multiple opportunities for drug repurposing: Primary screen for control Hh wild type fibroblast cells (AID 1347106); note: nearly all actives have a fitted effect of over 55% in size; note: potency is the fitted concentration of half-maximal effect
# Method in brief: (§3)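 Viability after 48 h compound treatment at 37C, 500-1,000 cells/well, read as ATP luminescence with CellTiter-Glo. Primary screens used 11-point (MIPE, 0.78 nM-46 µM) or 8-point (NPC, 0.59 nM-46 µM) final concentrations; follow-up screens used 11-point dilutions.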
# [7] = qHTS of pediatric cancer cell lines to identify multiple opportunities for drug repurposing: Primary screen for Rh41 cells (AID 1347108); note: potency is the fitted concentration of half-maximal effect; nearly all actives have a fitted effect of over 70% in size
# Method in brief: as §1
# [8] = qHTS of pediatric cancer cell lines to identify multiple opportunities for drug repurposing: Confirmatory screen for A673 cells (AID 1347110); note: nearly all actives have a fitted effect of over 65% in size; note: potency is the fitted concentration of half-maximal effect
# Method in brief: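 Viability was read as ATP luminescence (CellTiter-Glo) after 48 h of compound exposure at 37 C in A673 cells seeded at 500-1,000/well. Titrations reached 46 uM final, with 11 points in the confirmatory screen. Concentration-response curves were fitted directly.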
# [9] = qHTS of pediatric cancer cell lines to identify multiple opportunities for drug repurposing: Confirmatory screen for SK-N-MC cells (AID 1347111);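 note: cells exposed to compound for 48 h before the readout; nearly all actives have a fitted effect of over 70% in size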; note: potency is the fitted concentration of half-maximal effect
# Method in brief: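 SK-N-MC cells at 500-1,000 cells/well in growth media were pre-incubated 5 h, then exposed to compounds at 11-point dilutions for 48 h at 37 degrees C, 5% CO2. Viability was read as CellTiter-Glo luminescence.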
# [10] = qHTS of pediatric cancer cell lines to identify multiple opportunities for drug repurposing: Confirmatory screen for BT-12 cells (AID 1347112); note: nearly all actives have a fitted effect of over 55% in size; note: potency is the fitted concentration of half-maximal effect
# Method in brief: as §3
# [11] = qHTS of pediatric cancer cell lines to identify multiple opportunities for drug repurposing: Confirmatory screen for LAN-5 cells (AID 1347113); note: nearly all actives have a fitted effect of over 65% in size; note: potency is the fitted concentration of half-maximal effect
# Method in brief: as §3
# [12] = qHTS of pediatric cancer cell lines to identify multiple opportunities for drug repurposing: Confirmatory screen for DAOY cells (AID 1347114); note: nearly all actives have a fitted effect of over 65% in size; note: potency is the fitted concentration of half-maximal effect
# Method in brief: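 Viability measured as metabolically active cells via CellTiter-Glo luminescence following 48 hours of compound exposure, 11-point dilutions in confirmatory testing. 500-1,000 cells/well plated 5 hours before dosing; controls were DMSO and 2.3 µM bortezomib.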
# [13] = qHTS of pediatric cancer cell lines to identify multiple opportunities for drug repurposing: Primary screen for Rh18 cells (AID 1347102)
# Method in brief: as §3
# [14] = qHTS of pediatric cancer cell lines to identify multiple opportunities for drug repurposing: Primary screen for MG 63 (6-TG R) cells (AID 1347105); note: potency is the fitted concentration of half-maximal effect; nearly all actives have a fitted effect of over 50% in size
# Method in brief: as §1
# [15] = qHTS of pediatric cancer cell lines to identify multiple opportunities for drug repurposing: Primary screen for NB1643 cells (AID 1347099); note: nearly all actives have a fitted effect of over 50% in size
# Method in brief: as §1
# [16] = qHTS of pediatric cancer cell lines to identify multiple opportunities for drug repurposing: Primary screen for LAN-5 cells (AID 1347100); note: potency is the fitted concentration of half-maximal effect
# Method in brief: as §3
# [17] = qHTS of pediatric cancer cell lines to identify multiple opportunities for drug repurposing: Confirmatory screen for NB1643 cells (AID 1347109); note: nearly all actives have a fitted effect of over 45% in size; note: potency is the fitted concentration of half-maximal effect
# Method in brief: as §3
# [18] = qHTS of pediatric cancer cell lines to identify multiple opportunities for drug repurposing: Confirmatory screen for NB-EBc1 cells (AID 1347115); note: nearly all actives have a fitted effect of over 45% in size
# Method in brief: as §3
SMILES,Potency [1],Potency [2],Potency [3],Potency [4],Potency [5],Potency [6],Potency [7],Potency [8],Potency [9],Potency [10],Potency [11],Potency [12],Potency [13],Potency [14],Potency [15],Potency [16],Potency [17],Potency [18]
CC(C)c1cnn2c(NCc3ccccc3)cc(N[C@@H](CO)[C@H](O)CO)nc12,296 nM (active),304 nM (active),344 nM (active),273 nM (active),372 nM (active),inactive,743 nM (active),369 nM (active),585 nM (active),522 nM (active),293 nM (active),827 nM (active),–,–,–,–,–,–
CCOC(=O)C1=C(C)NC2=C(C(=O)CC(C)(C)C2)C1c1ccc(-c2ccccc2)cc1 (centres undefined),3320 nM (active),–,24300 nM (active),19300 nM (active),–,inactive,18700 nM (active),–,–,–,–,–,16600 nM (active),14800 nM (active),–,–,–,–
CC(C)=CCCC(C)=CCCC(C)=CCSc1ccccc1C(=O)O,3720 nM (active),–,–,1530 nM (active),–,–,4690 nM (active),–,–,–,–,–,11800 nM (active),3720 nM (active),inactive,–,–,–
Cc1c(CN2CCN(S(C)(=O)=O)CC2)sc2c(N3CCOCC3)nc(-c3cnc(N)nc3)nc12,332 nM (active),1920 nM (active),–,9.7 nM (active),132 nM (active),209 nM (active),148 nM (active),1850 nM (active),827 nM (active),–,1310 nM (active),–,105 nM (active),37.2 nM (active),–,26.4 nM (active),1310 nM (active),–
CCNC(=O)Nc1ccc2ncc(Nc3ccc(C)cc3)nc2n1,18700 nM (active),–,–,24300 nM (active),–,inactive,–,inactive,inactive,inactive,inactive,inactive,–,–,–,935 nM (active),inactive,inactive
